This is an account of results in PubChem BioAssay AID720630 (Broad Institute, 2013).

A short description of this assay: HUVEC apoptotic caspase activation, HRAS target ID – cell-based, multiple timepoints, luminescence, dry powder, mechanism study for HRAS target identification, dose response (AID 720630). Particulars: HUVEC apoptosis, caspase-3/7 luminescence; for caspase activation: at 35 µM (top of the series).
Where [1] appears, read: measured here: max caspase activation timepoint 1, at 0.001 µM, test 1, stronger effect = higher value.

Results filed as inconclusive are left out. Activity calls are given as the source filed them. No rule for the calls is given here.

On to `CCC(=O)N(c1ccc(OC)c(Cl)c1)C(C(=O)NCCc1ccccc1)c1cccs1` (stereo not drawn), for which the caspase activation is 8.9% (inactive). The max activity under setting [1] is -18.6%. Besides, the max activity (measured here: max caspase activation timepoint 2, at 16 µM, test 2, stronger effect = higher value) was -23.7%. Moreover, the max activity (measured here: max caspase activation timepoint 3, at 4.2 µM, test 3, stronger effect = higher value) is -13.9%.

`Cc1onc(C(=O)N2CCN(C(c3ccc(Cl)cc3)c3ccc(Cl)cc3)CC2)c1[N+](=O)[O-]`: the caspase activation is -6.38% (inactive). Further, the max activity under setting [1] is -21.9%. Moreover, where the note is “measured here: max caspase activation timepoint 2, at 1 µM, test 2, stronger effect = higher value”, the max activity was -18.4%. For the same compound, where the note is “measured here: max caspase activation timepoint 3, at 0.008 µM, test 3, stronger effect = higher value”, the max activity is -32.1%.
